Measured values from PubChem BioAssay (NCATS).
“And” between values parts separate entries of the source, which are not always exact repeats. Equal entries are not always repeated. Inconclusive results are not listed. Where a call stands in place of a potency, no number is given. Some compounds were tested as several samples or in several runs, with calls that do not always agree. The source made the active and inactive calls. Unless noted, calls follow the shape of the dose curve; as a rule, active = well fitted curve in the direction sought with a large enough effect; inconclusive = small, poorly fitted or top-dose-only effect, or another doubt; inactive = no such curve, though single readings can be large; an effect the other way counts as inactive or inconclusive.

Legend:
[1] = Primary qHTS for inhibitors of La Crosse Virus (LACV) - induced cell death in SH-SY5Y cells (AID 1508616);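 also: top concentration of the series differs between compounds; higher means more rescue of cells from virus-induced death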
In short: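 SH-SY5Y cells (6000/well) plated 24 h, then given compounds by pin transfer and LACV at 0.01 MOI for 6 days at 37C. Viability measured by ATPLite luminescence, normalized to infected DMSO and uninfected DMSO.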

[2] = molecular target: Calcium and integrin-binding protein 1 (Homo sapiens) (UniProt Q99828); assay: Validation qHTS for Identification of Calcium Integrin Binding protein 1 (CIB1) Competitor (AID 1508618); also: potency is read from the fitted curve at half-maximal effect
In short: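 Displacement of FITC-alphaIIb peptide (100 nM) from CIB1-GST (1 uM) is monitored by polarization in quantitative HTS format; buffer carries 5 mM CaCl2 and 125 mM NaCl at pH 7.4, incubations are at room temperature.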

[3] = molecular target: Calcium and integrin-binding protein 1 (Homo sapiens) (UniProt Q99828); assay: Primary qHTS for Identification of Calcium Integrin Binding Protein 1 (CIB1) Competitor (AID 1508620);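 also: GST tagged CIB1 binding a fluorescein labelled alphaIIb integrin peptide tracer; top concentration of the series differs between compounds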
In short: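 CIB1-GST (1 uM final) and compound incubated 15 min at room temperature before adding FITC-alphaIIb peptide tracer (100 nM final). Competition for binding read by fluorescence polarization (ex 480, em 540) after another 15 min at room temperature.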

[4] = Primary qHTS for small molecule stabilizers of the endoplasmic reticulum resident proteome: Secreted ER Calcium Modulated Protein (SERCaMP) assay (AID 1508630)
In short: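 GLuc-SERCaMP-expressing SH-SY5Y cells, pretreated 16 h with compound, are challenged with thapsigargin to empty ER calcium stores; after 4 h, coelenterazine is added directly to the medium and luminescence is imaged.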

[5] = A High-Content qHTS Against Drug Library for the Identification of Small Molecules that Inhibit DYT1 Early Onset Primary Dystonia-Associated Cell Pathology (AID 1645839; calls by dose curve; also: potency is read from the fitted curve at half-maximal effect)
In short: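 In this high-content image screen, delE TorsinA mislocalization in inducible Flp-In 293 cells is scored as %pathology, with cell count serving as the counterscreen. Compound exposure lasts 48 h under tetracycline induction in reduced-serum medium.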

[6] = molecular target: Cytochrome P450 2D6 (Homo sapiens) (UniProt P10635); assay: Cytochrome P450 family 2 subfamily D member 6 (CYP2D6) small molecule antagonists: luciferase biochemical (cell-free) qHTS assay (AID 1645840; active = well fitted curve in the direction sought with a large enough effect in the repeat runs; an effect the other way counts as inactive or inconclusive; also: series mostly up to about 57 µM; nearly all actives have a fitted effect of over 55% in size)
In short: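 P450-Glo luminescent screen: recombinant CYP2D6 enzyme–proluciferin substrate mix preincubated with compound 10 min at room temperature, then NADPH regeneration added for 1 h at room temperature. Detection reagent added for 20 min; luciferin light read as relative luminescence units.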

[7] = molecular target: Cytochrome P450 2C9 (Homo sapiens) (UniProt P11712); assay: Cytochrome P450 family 2 subfamily C member 9 (CYP2C9) small molecule antagonists: luciferase biochemical (cell-free) qHTS assay (AID 1645842; active = well fitted curve in the direction sought with a large enough effect in the repeat runs; an effect the other way counts as inactive or inconclusive; also: nearly all actives have a fitted effect of over 55% in size; also: potency is read from the fitted curve at half-maximal effect)
In short: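 Luminescence, after 20 min with luciferin detection reagent, reflected CYP2C9 turnover during a 1 h NADPH-driven reaction at 37C. Enzyme-substrate mix contained 0.4% bovine serum albumin and was preincubated with compound 10 min at room temperature.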

Papain (Carica papaya) = Papain (Carica papaya) (UniProt P00784); assay: Primary qHTS assay for inhibitors of the protease papain (AID 1645873);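 also: papain turnover of Z-FR-AMC read as the AMC fluorescence gain over 10 min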; also: potency is read from the fitted curve at half-maximal effect
[8] = Primary qHTS for inhibitors of nuclear receptor binding SET domain protein 2 (NSD2) in an isogenic RCH-ACV NSD2 p.E1099K mutant (9B) (AID 1645876); also: nearly all actives have a fitted effect of over 70% in size; also: potency is read from the fitted curve at half-maximal effect
[9] = Primary qHTS for inhibitors of nuclear receptor binding SET domain protein 2 (NSD2) in an RCH-ACV wild type WT cells (2C) (AID 1645877); also: nearly all actives have a fitted effect of over 70% in size; also: potency is read from the fitted curve at half-maximal effect
[10] = Counterscreen qHTS for small molecule stabilizers of the endoplasmic reticulum resident proteome: GLuc-NoTag assay (AID 1508627);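 also: SH-SY5Y cells given compound then 100 nM thapsigargin to empty ER calcium; series mostly up to about 76 µM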
In short: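 Luminescence of Gaussia luciferase secreted into the medium (coelenterazine, 0.07x final, unlysed cells) was the read-out. Human SH-SY5Y neuroblastoma cells constitutively secreting untagged GLuc received compound for 19 h, then 100 nM thapsigargin for 4 h.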

[11] = Cell Viability qHTS for small molecule stabilizers of the endoplasmic reticulum resident proteome (AID 1508629); details: cell viability counter-screen, 100 nM thapsigargin for final 4 h;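 also: human SH-SY5Y neuroblastoma cells carrying the GLuc-SERCaMP reporter; compound exposure about 46 h in total before the viability read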
[12] = molecular target: Calcium and integrin-binding protein 1 (Homo sapiens) (UniProt Q99828); assay: Confirmatory qHTS for Identification of Calcium Integrin Binding Protein 1 (CIB1) Competitor (AID 1508617); also: nearly all actives have a fitted effect of over 65% in size; also: potency is read from the fitted curve at half-maximal effect
In short: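 Confirmatory qHTS measures displacement of a FITC-alphaIIb peptide (100 nM) from CIB1-GST (1 uM) by fluorescence polarization. Calcium-containing HEPES buffer, pH 7.4; two 15 min room-temperature incubations.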

Chain of Cytochrome P450 2D6 (Homo sapiens) (P10635 whole entry, looked up): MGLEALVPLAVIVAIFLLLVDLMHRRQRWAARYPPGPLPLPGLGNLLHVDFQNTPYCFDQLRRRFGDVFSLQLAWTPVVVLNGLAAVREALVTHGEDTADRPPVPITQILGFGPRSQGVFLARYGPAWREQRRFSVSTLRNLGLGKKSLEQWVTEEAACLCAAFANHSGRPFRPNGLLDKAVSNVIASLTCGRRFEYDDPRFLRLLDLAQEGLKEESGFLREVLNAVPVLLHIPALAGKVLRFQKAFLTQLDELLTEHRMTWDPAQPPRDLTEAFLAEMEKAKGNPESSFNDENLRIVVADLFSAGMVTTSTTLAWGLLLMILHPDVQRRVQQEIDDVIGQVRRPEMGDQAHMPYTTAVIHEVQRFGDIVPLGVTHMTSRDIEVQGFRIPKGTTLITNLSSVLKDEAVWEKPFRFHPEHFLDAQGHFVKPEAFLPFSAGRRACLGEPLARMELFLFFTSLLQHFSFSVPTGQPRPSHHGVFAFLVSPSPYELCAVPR
Chain of Cytochrome P450 2C9 (Homo sapiens) (P11712 whole entry, looked up): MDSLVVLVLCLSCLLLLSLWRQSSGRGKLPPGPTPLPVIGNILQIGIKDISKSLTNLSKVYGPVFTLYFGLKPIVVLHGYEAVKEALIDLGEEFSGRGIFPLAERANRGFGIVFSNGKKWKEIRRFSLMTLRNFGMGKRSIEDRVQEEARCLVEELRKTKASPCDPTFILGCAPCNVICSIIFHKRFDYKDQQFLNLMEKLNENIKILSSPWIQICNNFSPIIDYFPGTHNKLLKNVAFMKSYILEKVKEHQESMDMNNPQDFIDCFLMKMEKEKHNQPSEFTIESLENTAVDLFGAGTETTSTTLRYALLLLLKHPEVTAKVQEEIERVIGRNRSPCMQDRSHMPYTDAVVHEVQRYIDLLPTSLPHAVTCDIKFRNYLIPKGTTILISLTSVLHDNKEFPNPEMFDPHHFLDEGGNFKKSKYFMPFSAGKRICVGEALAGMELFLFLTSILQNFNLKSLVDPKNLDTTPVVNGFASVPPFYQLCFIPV
Chain of Papain (Carica papaya) (P00784 whole entry, looked up, the tested form may be a part): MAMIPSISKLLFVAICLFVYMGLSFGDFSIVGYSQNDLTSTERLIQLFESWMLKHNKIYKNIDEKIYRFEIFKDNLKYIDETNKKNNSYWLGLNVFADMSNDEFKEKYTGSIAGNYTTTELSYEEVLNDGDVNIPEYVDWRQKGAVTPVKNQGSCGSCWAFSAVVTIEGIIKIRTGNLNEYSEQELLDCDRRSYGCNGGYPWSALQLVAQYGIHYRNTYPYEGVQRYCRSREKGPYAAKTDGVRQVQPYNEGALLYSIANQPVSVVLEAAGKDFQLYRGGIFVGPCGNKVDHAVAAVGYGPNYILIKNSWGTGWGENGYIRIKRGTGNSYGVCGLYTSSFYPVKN
Chain of Calcium and integrin-binding protein 1 (Homo sapiens) (Q99828 whole entry, looked up): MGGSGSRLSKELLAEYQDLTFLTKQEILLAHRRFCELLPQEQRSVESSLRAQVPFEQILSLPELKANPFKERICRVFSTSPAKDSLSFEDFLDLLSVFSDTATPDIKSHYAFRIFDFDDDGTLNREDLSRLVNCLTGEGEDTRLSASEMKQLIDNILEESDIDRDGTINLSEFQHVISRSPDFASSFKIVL

| SMILES | outcome [1] | Potency [2] | outcome [3] | Potency [4] | Potency [5] | Potency [6] | Potency [7] | Potency (Papain (Carica papaya)) | Potency [8] | Potency [9] | Potency [10] | max response [11] | Potency [12] |
| --- | --- | --- | --- | --- | --- | --- | --- | --- | --- | --- | --- | --- | --- |
| Cn1cnc([N+](=O)[O-])c1Sc1ncnc2nc[nH]c12 | inactive | inactive | inactive | inactive | 35.5 µM (active) and inactive | inactive | inactive | inactive | 959 nM (active) and 1.19 µM (active) and 4.17 µM (active) | 1.35 µM (active) and 944 nM (active) and 3.72 µM (active) |  |  |  |
| O=c1[nH]cnc2[nH]ncc12 | inactive | inactive | inactive | inactive | inactive | inactive | inactive | inactive | inactive | inactive |  |  |  |
| Cc1ccccc1C(OCCN(C)C)c1ccccc1 (stereo not given) | inactive | inactive | inactive | inactive | inactive |  | inactive | inactive | inactive |  | inactive |  |  |
| Cc1[nH]c(=O)c(C#N)cc1-c1ccc2nccn2c1 | inactive | inactive | inactive | inactive | inactive | inactive | inactive |  | inactive |  | inactive | 9.8% (inactive) |  |
| NCCc1ccc(O)c(O)c1 | inactive | inactive | inactive | inactive | inactive | inactive | inactive | inactive | inactive and 23.5 µM (active) | inactive |  |  |  |
| CCCCNc1cc(C(=O)O)cc(S(N)(=O)=O)c1Oc1ccccc1 | inactive | inactive | inactive | inactive | inactive |  |  | 20 µM (active) | inactive |  |  |  |  |
| CCCc1nn(C)c2c(=O)[nH]c(-c3cc(S(=O)(=O)N4CCN(C)CC4)ccc3OCC)nc12 | inactive | inactive | inactive | inactive | inactive | inactive | 13.5 µM (active) | inactive | inactive | 10.6 µM (active) and inactive |  |  |  |
| CC(C)NCC(O)COc1ccc(COCCOC(C)C)cc1 (stereo not given) | inactive | inactive | inactive | inactive | inactive | inactive | inactive | inactive | inactive |  |  |  |  |
| Nc1ccc(S(=O)(=O)Nc2ccnn2-c2ccccc2)cc1 | inactive | inactive | inactive | inactive | inactive | inactive |  |  | inactive | inactive |  |  |  |
| Cc1[nH]c(=O)c(C#N)cc1-c1ccncc1 | inactive | inactive | inactive | inactive | inactive | inactive | 29.9 µM (active) | inactive | inactive | inactive |  |  |  |
| NC[C@H](O)c1ccc(O)c(O)c1 | inactive | inactive | inactive | inactive | inactive | inactive |  |  | inactive | inactive |  |  | inactive |
| O=C1CCc2cc(OCCCCc3nnnn3C3CCCCC3)ccc2N1 | inactive | inactive | inactive | inactive | inactive | inactive | 6.17 µM (active) | inactive | inactive |  |  |  |  |
| NC(N)=NC(=O)c1nc(Cl)c(N)nc1N | inactive | inactive | inactive | inactive | inactive | inactive | inactive | 28.2 µM (active) |  |  |  |  |  |
| Cc1cc2c(C(C)C)c(O)c(O)c(C=O)c2c(O)c1-c1c(C)cc2c(C(C)C)c(O)c(O)c(C=O)c2c1O | inactive | 22.4 µM (active) |  | inactive |  |  |  | 12.6 µM (active) | 10.5 µM (active) | 9.34 µM (active) |  |  | 3.16 µM (active) and 28.2 µM (active) |
| Clc1cccc(Cl)c1NC1=NCCN1 | inactive | inactive | inactive | inactive | inactive |  | inactive | inactive | inactive | inactive |  |  |  |
| O=c1n(CCCN2CCN(c3cccc(Cl)c3)CC2)nc2ccccn12 | inactive | inactive | inactive | inactive | inactive |  | inactive |  |  | inactive |  |  |  |
| Cc1oncc1C(=O)Nc1ccc(C(F)(F)F)cc1 | inactive | inactive | inactive | inactive | inactive |  | 13.8 µM (active) | inactive | 10.6 µM (active) and 16.6 µM (active) |  |  |  |  |
| CC(C[N+](C)(C)C)OC(N)=O (stereo not given) | inactive | inactive | inactive | inactive | inactive | inactive | inactive | inactive | inactive | inactive |  |  |  |
| CCCC(CCC)C(=O)O | inactive | inactive | inactive | inactive | inactive | inactive | inactive | inactive | inactive | inactive |  |  |  |
